Where a name gives a salt, the structure may show the parent alone.
Assays:
Experiment in all cases: thermal shift delta Tm vs DMSO control; higher = stronger stabilization (binding)
Conditions in all cases: 12.5 µM; protein concentration 2 µM
[1] = tested on: LOC_OS04G57630-cb004
Outline: (§1)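 Compounds dissolved in DMSO were added to purified rice kinase domain constructs, which had been expressed in E. coli, for differential scanning fluorimetry. Each well held 19.5 μl of 2 μM kinase in 100 mM potassium phosphate pH 7.5, 150 mM NaCl, 10% glycerol and 5 × SYPRO Orange. Fluorescence was followed from 25°C to 95°C at a rate of 0.05°C/s. Shifts in Boltzmann-fitted melting temperature are triplicate means relative to DMSO-only protein.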

[2] = tested on: LOC_OS05G07850-cb002
Outline: as §1

[3] = tested on: LOC_OS05G16824-cb004
Outline: as §1

[4] = tested on: LOC_OS05G28520-cb001
Outline: as §1

[5] = tested on: LOC_OS05G30820-cb001
Outline: as §1

[6] = tested on: LOC_OS05G43570-cb004
Outline: as §1

[7] = tested on: LOC_OS06G16330-cb003
Chain of LOC_OS06G16330-cb003 (as listed by the source): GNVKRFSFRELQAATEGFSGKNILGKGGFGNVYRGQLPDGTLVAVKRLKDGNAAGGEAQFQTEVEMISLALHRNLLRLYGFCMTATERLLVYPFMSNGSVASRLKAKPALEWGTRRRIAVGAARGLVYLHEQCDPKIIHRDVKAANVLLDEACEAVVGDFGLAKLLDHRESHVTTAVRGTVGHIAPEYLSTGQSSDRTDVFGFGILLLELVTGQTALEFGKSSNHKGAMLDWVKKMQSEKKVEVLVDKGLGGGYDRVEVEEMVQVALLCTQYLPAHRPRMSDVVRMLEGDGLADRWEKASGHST
Outline: as §1

[8] = tested on: T1, LOC_OS06G22820-cb001
T1 sequence (whole entry): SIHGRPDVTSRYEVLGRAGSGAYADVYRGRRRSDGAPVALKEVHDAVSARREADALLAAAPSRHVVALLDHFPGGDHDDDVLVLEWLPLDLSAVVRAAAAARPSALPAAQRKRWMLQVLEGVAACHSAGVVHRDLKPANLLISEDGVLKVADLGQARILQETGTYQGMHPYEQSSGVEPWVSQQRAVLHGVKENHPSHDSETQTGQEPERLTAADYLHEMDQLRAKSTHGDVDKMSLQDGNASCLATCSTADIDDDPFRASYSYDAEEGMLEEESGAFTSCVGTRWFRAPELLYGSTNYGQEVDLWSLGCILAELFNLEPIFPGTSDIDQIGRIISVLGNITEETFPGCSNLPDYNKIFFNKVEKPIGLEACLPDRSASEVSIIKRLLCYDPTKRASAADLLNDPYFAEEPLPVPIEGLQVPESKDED
Outline: as §1

[9] = tested on: LOC_OS07G06570-cb004
Outline: as §1

[10] = tested on: LOC_OS07G07230-cb001
Outline: as §1

Structure (SMILES)	thermal shift delta Tm [1] [°C]	thermal shift delta Tm [2] [°C]	thermal shift delta Tm [3] [°C]	thermal shift delta Tm [4] [°C]	thermal shift delta Tm [5] [°C]	thermal shift delta Tm [6] [°C]	thermal shift delta Tm [7] [°C]	thermal shift delta Tm [8] [°C]	thermal shift delta Tm [9] [°C]	thermal shift delta Tm [10] [°C]
COc1ccc(F)c(F)c1C(=O)c1cnc(NC2CCN(S(C)(=O)=O)CC2)nc1N	0.37	3.17	-1.46	0.04	0.47	0.11	1.56	0.23	0.61	0.3
CCN1CCN(Cc2ccc(C(=O)Nc3ccc(C)c(Oc4ccc5c(c4)CC(=O)N5)c3)cc2C(F)(F)F)CC1	0.33	-0.13	2.03	0.4	0.41	0.42	0.43	0.56	0.16	0.28
O=c1cc(-c2ccccc2)oc2c(O)c(O)ccc12 [7,8-Dihydroxyflavone]	-0.51	1.25	-6.61	2.12	1.22	1.47	1.88	1.1	3.28	0.94
O=C(NOCC(O)CO)c1cc(Br)c(F)c(F)c1Nc1ccc(I)cc1F (stereo not given)	0.44	0.69	0.91	0.42	0.68	0.96	0.65	1.13	1.14	-0.63
CC#CC(=O)Nc1ccc2ncnc(Nc3cccc(Br)c3)c2c1	1.19	9.9	-2.35	0.85	0.66	0.95	3.13	0.56	1.04	0.05
O=C(Nc1cc(C(F)(F)F)cc(C(F)(F)F)c1)c1cc(Cl)ccc1O	-0.05	-0.13	-0.94	0.78	0.67	0.76	0.52	0.91	1.68	-0.11
COc1ncc(-c2cc(-c3ncc(CN4C[C@@H](C)O[C@@H](C)C4)o3)c3cn[nH]c3c2)cc1NS(C)(=O)=O	0.12	1.71	-0.4	0.61	0.21	0.39	-0.32	0.44	0.86	0.19
C=CC(=O)Nc1ccc2ncnc(Nc3ccc(OCc4cccc(F)c4)c(Cl)c3)c2c1	2.39	1.81	3.11	1.71	0.87	2.77	1.04	2.98	1.79	-0.18
O=c1cc(N2CCOCC2)oc2c(-c3cccc4c3sc3ccccc34)cccc12	-0.76	0.31	-2.7	0.25	0.1	-0.66	-1.48	0.17	0.25	-0.42
N#CC1(c2ccc(NC(=O)c3cccnc3NCc3ccncc3)cc2)CCCC1 [Apatinib]	0.34	0.8	-5.15	0.2	0.66	0.51	-0.32	0.38	1.2	0.05
COc1cc(CCc2cc(NC(=O)c3ccc(N4CC(C)NC(C)C4)cc3)n[nH]2)cc(OC)c1 (stereo not given)	2.33	3.41	4.73	6.65	0.59	0.4	2.54	0.35	0	-0.08
COc1cc(N2CCC(N)CC2)ccc1Nc1ncc(Cl)c(-c2c[nH]c3ccccc23)n1	4.46	13.4	8.24	1.74	2.33	1.06	10.4	0.85	2.26	1.14
CC(C)CC(NC(=O)C(Cc1ccccc1)NC(=O)C(CCC(N)=O)NC(=O)C(Cc1ccc(O)cc1)NC(=O)C(C)NC(=O)CNC(=O)C(CCCCN)NC(=O)C(Cc1c[nH]c2ccccc12)NC(=O)C(NC(=O)C(Cc1c[nH]c2ccccc12)NC(=O)C(CCCCN)NC(=O)CNC(=O)C(CC(N)=O)NC(=O)C(CCC(=O)O)NC(=O)C(Cc1c[nH]c2ccccc12)NC(=O)C(NC(=O)C(Cc1c[nH]c2ccccc12)NC(=O)C(CO)NC(=O)CNC(=O)C1CCCN1C(=O)C(Cc1c[nH]c2ccccc12)NC(=O)C(CCC(N)=O)NC(=O)C(Cc1ccccc1)NC(=O)CNC(=O)C(N)Cc1c[nH]cn1)C(C)O)C(C)O)C(=O)NC(CCCCN)C(=O)NCC(=O)NCC(=O)NCC(=O)NCC(=O)NC(CO)C(=O)NC(CCCNC(=N)N)C(=O)NC(CCCNC(=N)N)C(=O)NC(CCCNC(=N)N)C(=O)NC(CCCNC(=N)N)C(=O)NC(CCCNC(=N)N)C(=O)NC(CCCNC(=N)N)C(=O)NC(CCCNC(=N)N)C(=O)NC(CCCNC(=N)N)C(=O)NC(CCCNC(=N)N)C(=O)O (stereo not given)	0.42	3.56	2.71	0.07	0.42	1.33	0.39	1.2	0.27	0.04
CC#CC(=O)N1CC[C@@H](n2c(=O)n(-c3ccc(Oc4ccccc4)cc3)c3c(N)ncnc32)C1 [ONO-4059 (GS-4059) hydrochloride]	0.32	-0.32	-5.29	0.56	0.41	0.2	-0.41	0.35	0.52	0.73
Cc1cc(Nc2cc(CN3CCOCC3)c3nc(C)c(Cc4ccc(Cl)cc4F)n3n2)n[nH]1	1.33	11.1	6.97	1.47	1.14	0.39	9.97	-0.03	0.22	-0.28
CNc1nc(-c2ccc3c(N)n[nH]c3c2)cc(N2C[C@@H](C(=O)NC3CCCCC3)CC[C@H]2C)n1	0.37	2.19	-1.52	0.81	0.31	0.65	0.1	0.79	1.92	0.33
O=C1NC(=O)/C(=C/c2ccc3c(c2)OC(F)(F)O3)S1	0.83	0.16	-1.22	0.96	0.8	0.74	0.37	0.72	0.31	0.11
COc1ccc(COc2cc3oc(=O)c4cc(C(C)O)ccc4c3cc2OC)cc1 (stereo not given) [Palomid 529 (P529)]	0.55	0.39	-3.05	0.84	0.78	0.66	0.23	0.68	0.97	0.03
O=C(Nc1cccc(C(F)(F)F)c1)c1cccc2cc(Oc3cc(CO)ncn3)ccc12	0.45	-0.21	-4.53	0.52	0.8	0.31	-0.18	0.78	0.98	0.86

Structure (SMILES)	thermal shift delta Tm [1] [°C]	thermal shift delta Tm [2] [°C]	thermal shift delta Tm [3] [°C]	thermal shift delta Tm [4] [°C]	thermal shift delta Tm [5] [°C]	thermal shift delta Tm [6] [°C]	thermal shift delta Tm [7] [°C]	thermal shift delta Tm [8] [°C]	thermal shift delta Tm [9] [°C]	thermal shift delta Tm [10] [°C]
C=CC(=O)Nc1cccc(C)c1Nc1ncc2cc(-c3c(Cl)c(OC)cc(OC)c3Cl)ccc2n1	0.51	0.53	-0.76	0.18	0.34	0.48	-5.85	0.33	0.84	0.04
Cc1nc(N)sc1-c1ccnc(Nc2ccc(N3CCOCC3)cc2)n1	2.53	13.4	8.12	0.36	0.56	0.98	6.87	0.66	0.8	0.42
CNc1nc(Nc2cnn([C@H]3CCN(C4COC4)C[C@@H]3F)c2Cl)ncc1C(F)(F)F	1.85	10.8	5.54	0.59	0.51	0.4	5.64	0.65	0.89	0.28
Cn1c(=O)c(Oc2ccc(F)cc2F)cc2cnc(NC(CCO)CCO)nc21	-0.25	0.33	-2.67	0.51	0.63	0.19	-0.27	0.72	1.46	0.54
CC(C)NC(=O)COc1cccc(-c2nc(Nc3ccc4[nH]ncc4c3)c3ccccc3n2)c1	0.57	1.61	-3.52	0.71	0.73	0.42	0.58	0.84	0.26	-0.31
CC(C)(CO)n1cc(C(=O)c2cncc(NC(=O)Cc3ccc(Cl)cn3)c2)c2cnc(N)nc21	0.34	5.09	-0.67	0.14	0.02	0.18	2.22	0.45	1.47	0.34
C[C@@H]1CN(C(=O)c2ccc(NC(=O)c3cc(O[C@H](C)c4c(Cl)ccc(F)c4Cl)c(N)nn3)cc2)C[C@H](C)N1 [Ensartinib (X-396)]	4.75	7.81	5.94	0.56	0.45	0.3	13.8	0.22	0.36	0.35
O=C(Nc1cnn2ccc(N3CCC[C@@H]3c3cc(F)ccc3F)nc12)N1CC[C@H](O)C1 [Larotrectinib (LOXO-101) sulfate]	-0.61	5.23	0.04	0.01	0.53	0.03	2.16	0.35	0.63	0.56
c1cc(-c2cnn3cc(-c4ccc(OCCN5CCCCC5)cc4)cnc23)ccn1 [Dorsomorphin 2HCl]	6.96	9.81	12.6	3.18	1.22	0.81	8.76	0.18	1.04	1.17
CN1CC(O)C2=C/C(=N/NC(N)=O)C(=O)C=C21 (stereo not given) [Carbazochrome]	-0.07	1.06	-3.49	-0.11	0.11	0.35	0.27	0.09	0.68	0.58
CCc1nc(C(N)=O)c(Nc2ccc(N3CCC(N4CCN(C)CC4)CC3)c(OC)c2)nc1NC1CCOCC1 [Gilteritinib (ASP2215)]	5.73	17.4	9.44	1.33	0.92	1.54	15.3	0.74	1.35	0.17
CNC(=O)c1cc(Oc2ccc(NC(=O)Nc3ccc(Cl)c(C(F)(F)F)c3)c(F)c2)ccn1 [Regorafenib (BAY 73-4506)]	0.11	1.47	-2.37	0.42	0.34	0.38	-0.02	0.83	0.59	0.35
CCn1c(C(=O)N(C2CC2)C2CC2)cc2c3c(ncn3C)c(Nc3cc(C)n(C)n3)nc21	0.17	6.42	2.92	0.88	0.47	0.51	2.11	0.64	1.49	0.76
Cc1ccc(NC(=O)c2ccc(CN3CCN(C)CC3)cc2)cc1Nc1nccc(-c2cccnc2)n1 [Imatinib (STI571)]	0.39	2.43	-0.13	0.71	0.5	0.23	0.3	0.22	1.37	0.97
CN(C)C[C@@H]1CCn2cc(c3ccccc32)C2=C(C(=O)NC2=O)c2cn(c3ccccc23)CCO1	-0.32	5.79	2.45	0.65	0.63	0.63	0.27	0.46	2.56	0.33
C=CC(=O)Nc1cccc(Sc2nc(Nc3ccc(N4CCN(C)CC4)cc3)ncc2Cl)c1	4.52	11.5	7.67	7.81	2.25	0.95	5.61	-0.33	0.28	0.95
COC1(c2sc3c(N4CCOCC4)nc(-c4cnc(N)nc4)nc3c2C)COC1	0.27	5.18	1.1	0.27	0.59	1.45	3.12	0.17	0.85	0.65
CC(C)(C#N)c1ccc(N2C(=O)OCc3cnc4ccc(-c5cnc6ccccc6c5)cc4c32)cc1	0.16	1.96	-0.65	0.5	0.58	0.71	0.44	0.89	1.76	0.63
CCN(CC)CCCC(C)Nc1nc(C)cc(Nc2ccc3nc(C)cc(N)c3c2)n1 (stereo not given)	-0.27	-0.09	-1.91	0.14	0.63	0.55	-0.04	0.19	1.53	0.49

Source: the supplement of paper PMC9694430
